Screening data from PubChem BioAssay.
TEAD-YAP inh: TEAD-YAP interaction inhibition, primary screen, TEAD-YAP interaction inhibitor project, luminescence, HEK-TIYL cells; TEAD-Gal4/YAP UAS-luciferase luminescence; inhibition, % at 9.12 µM; 1.4% of 640,000 active; AID 1259422, 2018; in the data active = inhibition above about 32%;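 also: 0% = median of test compound wells and 100% = reference inhibitor wells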
FBW7 act: FBW7 E3 ligase activators, primary screen, biochemical, AlphaScreen, human; normalized activity (activation), % at 26.1 µM; AlphaScreen FBW7–phospho-cyclin E peptide binding, activator screen; F-box/WD repeat-containing protein 7 (Homo sapiens), Q969H0; 0.13% of 650,000 active; in the data active = normalized activity above about 1.9%;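 also: purified mutant Fbw7 with reduced substrate affinity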
MITF inh: MITF inhibitors, primary screen, biochemical, AlphaScreen, human | inhibition, % at 2.6 µM | AID 1259374, 2018 | 0.91% of 650,000 active | Microphthalmia-associated transcription factor (Homo sapiens), O75030 | AlphaScreen MITF homodimerization, bead proximity signal; in the data active = inhibition above about 50%;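 also: 0% = vehicle wells with protein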
GPR151 ag: activators of human GPR151, primary screen, cell-based, PathHunter beta-arrestin, luminescence | G-protein coupled receptor 151 (Homo sapiens), Q8TDV0 | PathHunter beta-arrestin GPR151 cells | activation, % at 11.2 µM | 1% of 650,000 active | AID 1508602, 2020; in the data active = activation above about 4.9%;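 also: 0% = median of compound wells and 100% = cells with positive control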
GPR151 conf act: GPR151 activators, triplicate retest, confirmation, cell-based, PathHunter beta-arrestin, luminescence. shares compounds with GPR151 ag. GPR151 PathHunter beta-arrestin cells, 90 min; % of EA-reagent control over plate median. activation, % at 11.2 µM. 6,700 tested, under 10 active. AID 1508609, 2020;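 active = mean percent activation across replicates above the confirmation screen cutoff of 4.91%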
GPR119 counter: GPR119 activators in beta-arrestin cells, counter-screen for GPR151 activator project, cell-based, PathHunter beta-arrestin, luminescence, triplicate; shares compounds with GPR151 ag; 90 min; 0 = compound-well median, 100 = enzyme-acceptor control; activation, % at 11.2 µM; 0.3% of 6,700 active;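 active = mean percent activation in the counterscreen above 29.09%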;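 also: counterscreen on off-target GPR119 to flag nonselective hits from the GPR151 activator screen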
Target sequence (Q8TDV5 whole entry, looked up): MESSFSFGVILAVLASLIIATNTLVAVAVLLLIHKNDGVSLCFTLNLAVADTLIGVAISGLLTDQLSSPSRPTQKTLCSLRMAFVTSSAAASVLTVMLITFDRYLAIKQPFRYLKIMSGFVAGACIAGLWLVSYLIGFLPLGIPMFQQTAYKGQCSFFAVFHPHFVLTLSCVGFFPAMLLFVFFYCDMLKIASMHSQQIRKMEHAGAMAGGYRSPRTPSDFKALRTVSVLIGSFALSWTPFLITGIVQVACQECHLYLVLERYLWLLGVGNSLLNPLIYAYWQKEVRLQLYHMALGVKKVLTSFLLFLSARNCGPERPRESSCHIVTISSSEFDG
The depositor's hits bear a star; / = no result shown. Rows were chosen to be rich in hits. Some 3.5% of all compounds tested hit in one or more screens of this group.

SMILES	TEAD-YAP inh	FBW7 act	MITF inh	GPR151 ag	GPR151 conf act	GPR119 counter
COc1ccc(-c2csc(NC(=O)c3cccc([N+](=O)[O-])c3)n2)cc1	2.4	0.1	3.7	-0.6	/	/
CCCCC[C@@H](O)/C=C/[C@H]1[C@H](O)CC(=O)[C@@H]1CCCCCCC(=O)O	/	/	14.0	7.2*	0.4	3.5
CCOc1ccc(N2CC(C(=O)N3CCC4(CC3)NC(=O)c3ccccc3N4)CC2=O)cc1 (stereo unspecified)	-4.4	0.1	1.8	5.1*	-0.2	-7.4
COc1cc(OC)c(C(=O)OC(C)C(=O)NC(N)=O)cc1OC (stereo unspecified)	-4.0	-0.1	5.7	12.7*	0.6	2.8
COc1cccc(C(=O)Nc2cc(C(C)(C)C)ccc2C(C)=O)c1	5.7	0.6	15.5	5.2*	0.0	-8.6
CCCNc1nc(Nc2ccc3ncccc3c2)nc2c1ncn2C(C)C	-9.1	0.0	2.1	-0.6	/	/
c1csc(Cn2nnnc2CN2CCN(C3CCCC3)CC2)c1	5.5	-0.1	11.7	-0.1	/	/
Cc1cccc(NC(=O)CSc2nc3c(c(=O)n2-c2ccc(F)cc2)SCC3)c1	3.1	0.0	-12.5	6.5*	0.2	-2.1
CCOC(=O)C1=C(C)N=c2s/c(=C\c3ccc(OC)cc3)c(=O)n2C1c1ccccc1OC (stereo unspecified)	-5.2	-0.1	3.0	-0.3	/	/
Cc1nn(C)c(C)c1-c1cncc(C(=O)NC2CCN(Cc3ccccc3)CC2)c1	2.0	0.0	-6.7	5.5*	0.5	-2.0
CC(CNC(=O)c1ccc(-n2cc(NC(=O)c3ccoc3)cn2)cc1)Oc1cccnc1 (stereo unspecified)	17.4	0.1	3.9	0.0	/	/
O=C(COc1ccc(Cl)cc1)Nc1ccc2c(c1)CCCN2S(=O)(=O)c1ccc(F)cc1	-4.0	-0.1	4.3	3.0	/	/
CC1(C)C(=O)OC(c2ccccc2)C2(CCCC2)C1=O (stereo unspecified)	-1.3	0.1	-3.1	6.0*	0.6	4.7
CC(NC(=O)c1ccc2c(c1)OCO2)C1CCCO1 (stereo unspecified)	-13.9	-0.2	3.8	5.5*	0.9	12.7
CCOC(=O)c1c(NC(=O)CC)sc2c1CCCC2	7.9	-0.1	-6.0	5.1*	0.1	2.3
CCOC(=O)C1=C(C)NC2=C(C(=O)CC(C)(C)C2)C1c1cccc(OC)c1OC (stereo unspecified)	15.7	0.4	11.1	0.1	/	/
Cc1nc(SCC(=O)NC(=O)NCc2ccco2)c2c(-c3cccs3)csc2n1	2.2	0.1	11.1	5.0*	0.6	3.8
COc1ccc(S(=O)(=O)Nc2ccc3c(c2)OCCO3)cc1Br	0.0	-0.2	-2.7	0.3	/	/
O=C(CCCOc1ccccc1)Nc1ccccc1C(=O)N1CCOCC1	7.9	0.1	3.9	9.4*	0.4	11.7
Cc1ccc(-c2nc(C3CCCN3C(=O)CCCC(=O)O)n3ccccc23)cc1 (stereo unspecified)	-13.2	-0.6	3.7	5.5*	0.2	-2.3
O=C(O)CCn1c(=O)oc2cc(S(=O)(=O)O)ccc21	4.6	-0.1	4.8	7.5*	1.6	-1.1
CCOC(=O)CCN(Cc1ccccc1F)S(=O)(=O)c1ccc(C)cc1	-1.5	0.2	-0.1	4.9*	-1.6	-18.1
CN(C(=O)CC1(c2ccccc2Cl)CC(=O)N(C2CCCC2)C1=O)C1CCOC1 (stereo unspecified)	-6.7	0.1	0.0	0.1	/	/
CN(C)S(=O)(=O)N1CCC(n2nc(-c3cccs3)ccc2=O)CC1	0.8	-0.2	-1.6	2.1	/	/
COC(=O)C1=C(C)N=c2s/c(=C\c3c(F)cccc3Cl)c(=O)n2C1c1ccccc1 (stereo unspecified)	13.8	0.0	-3.3	5.3*	0.1	5.6
SMILES	TEAD-YAP inh	FBW7 act	MITF inh	GPR151 ag	GPR151 conf act	GPR119 counter
COc1ccc2cc(CN(CCCO)C(=O)c3ccc(C)cc3)c(=O)[nH]c2c1	-4.3	0.0	4.3	5.5*	1.4	6.1
CC(NC(=O)c1ccccc1)c1nnc(SCC(=O)c2cccc([N+](=O)[O-])c2)n1C (stereo unspecified)	0.0	0.0	19.7	-1.2	/	/
C#CCN(CC#C)c1cccc(Cl)c1	-2.6	0.0	11.2	8.2*	-0.7	-5.7
CC1=NC2(CCN(S(C)(=O)=O)CC2)N=C1c1ccccc1	-5.1	-0.8	0.3	0.1	/	/
CC1C2(C)OCC(C#N)(C#N)C1(C#N)C(=N)O2 (stereo unspecified)	11.2	0.8	7.6	1.1	/	/
CC(C)N(CCNc1nc(Nc2ccncc2)nc2c1ncn2-c1ccsc1)C(C)C	2.4	-0.1	-2.0	-1.3	/	/
CCCCN(C)c1nc(N)c([N+](=O)[O-])c(N2CCOCC2)n1	1.8	0.0	0.1	4.8	/	/
NC(=O)c1ccccc1Nc1nc(Nc2ccc(N3CCOCC3)c(Cl)c2)ncc1Cl	21.8	-0.1	-10.1	1.3	/	/
Cc1cccc(C(=O)Oc2ccc3c(=O)c(Oc4cc(C)ccc4C)coc3c2)c1	-2.4	0.9	14.4	0.1	/	/
CC(C)CCNC(=O)C1CCN(c2nc3ccccc3n3cccc23)CC1	11.8	0.1	17.0	0.2	/	/
O=[N+]([O-])c1c(Oc2ccc(Cl)cc2)ccc2nsnc12	-5.0	0.2	12.4	5.3*	-0.1	-6.7
CCOc1cc2[nH]c(=O)n(Cc3cccc(OC)c3)c(=O)c2cc1OCC	5.2	-0.1	-3.3	8.5*	-0.2	-7.8
CC(=O)Nc1ccc(Nc2cc(C)nc(NCCCN3CCCC3=O)n2)cc1	-5.3	-0.2	7.7	5.6*	-0.8	-8.1
CCOCCCNC(=O)CCCOc1ccc(Cl)cc1Cl	0.2	0.1	-4.9	0.4	/	/
Cc1cc2nc(-c3cccc(NC(=O)c4cc(Br)ccc4Cl)c3)oc2cc1C	10.0	-0.3	5.3	0.0	/	/
CCOC(=O)CSc1nnc(NC(=O)c2c(-c3ccccc3Cl)noc2C)s1	1.5	-0.1	11.9	-0.6	/	/
COC(=O)COc1ccc(CNC2CCCCCCC2)cc1	2.8	-0.4	0.1	5.4*	0.2	4.0
CSc1cccc(NC(=S)N(Cc2ccccc2)Cc2cccs2)c1	-4.8	0.5	4.8	6.5*	0.1	9.0
COCCC(=O)Nc1ccc2c(c1)CN(C(=O)c1ccc(CSC)o1)CC2	-14.3	0.4	17.3	9.4*	0.0	2.2
CC(C)N(C)C1CCN(C(=S)Nc2ccccc2F)CC1	3.3	-0.1	3.3	1.1	/	/
C=CCOc1ccc(CNC2CCCC2)cc1OC	-1.2	0.1	-23.9	5.7*	-0.3	3.0
N#CCSc1nnc2sc3ccccc3n12	-9.4	-0.1	-5.5	5.2*	0.0	-1.6
O=S(=O)(c1ccc(Nc2nc3ccccc3n3nnnc23)cc1)N1CCOCC1	-18.6	-0.2	4.3	5.1*	0.1	0.0
